Screening data as filed in PubChem.
Compounds with a hit are over-represented: about 6.5% of the library has one in this group of screens.
Spn DPM-DC inh: inhibitors of Streptococcus pneumoniae diphosphomevalonate decarboxylase; purified DPM-DC, PK/LDH coupled NADH fluorescence; calls only at 10 µM; 65,000 tested, 0.49% active; AID 556;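 active means the 320 compounds with the highest percent inhibition in the single-dose primary screen, excluding strongly autofluorescent ones, cut at about 32% in these data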;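 further: kinetic rate of NADH fluorescence loss reporting ADP formed by the decarboxylase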
Autofluor 339: intrinsic fluorescence of library compounds, ex339/em460 – biochemical, MLSMR library, data from DPM-DC assay, artefact control, profiling panel; compound autofluorescence, ex339/em460 nm, NADH buffer; hits give high values; 1 = no-compound wells, NADH background; 65,000 tested, 5.5% active; fluorescence fold increase at 10 µM;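 active means at 10 µM, mean starting fluorescence two-fold or more over control wells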;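 further: signal is the first read of a kinetic run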
Spn PMK inh: blocks S. pneumoniae phosphomevalonate kinase; purified PMK, PK/LDH-coupled NADH absorbance 340 nm; AID 539; 65,000 tested, 0.49% active; inhibition, % at 10 µM;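 active means top-ranked compounds by inhibition in the single 10 µM screen, taking a fixed number of the strongest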
NADH enzymes: inhibition of NAD/NADH coupling enzymes, library profiling; coupled PK/LDH NADH assays, four targets; IC50, µM (titrated, usually from 10 µM); 65,000 tested, 0.02% active; AID 774;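 active means single-dose screening hits from any of four coupled enzyme assays that gave an IC50 when retested across doses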;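 further: the DPM-DC format reads NADH fluorescence rather than 340 nm absorbance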
Abs 340nm: compounds absorbing at 340 nm | 65,000 tested, under 10 active | fold change at 10 µM | compound absorbance at 340 nm, fold over control;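 active means at 10 µM dose, initial 340 nm absorbance at least 2 fold that of control wells; inactive means change under 2 fold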;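 further: initial absorbance extrapolated from kinetic A340 decline of NADH oxidation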
Spn MK inh: S. pneumoniae mevalonate kinase inhibition; purified MK, PK/LDH-coupled NADH absorbance 340 nm; inhibition, % at 10 µM; 65,000 tested, 0.48% active; AID 555;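 active means ranked among the strongest by inhibition in the single 10 µM screen, a fixed top-ranked set picked for dose follow-up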
Numbers stand for hits; n = inactive; x = no result shown; + = active, no number.

SMILES	Spn DPM-DC inh	Autofluor 339	Spn PMK inh	NADH enzymes	Abs 340nm	Spn MK inh
Cc1cccc(N2CCN(C(=O)Cn3sc4nc(C)cc(C)c4c3=O)CC2C)c1 (stereo unspecified)	n	n	n	n	n	n
Cc1ccc(-n2ncc3c(=O)n(CC(=O)Nc4cccc(Cl)c4)cnc32)cc1C	n	2.7	n	n	n	n
CCOC(=O)COc1ccc2cc(C(=O)OCC)c(=O)oc2c1	x	2.3	n	n	n	n
COCCN(CCOC)Cc1c(O)ccc2c3c(c(=O)oc12)CCC3	x	2	n	n	n	n
COC(=O)c1cc(COc2ccc3c4c(c(=O)oc3c2)CCCC4)c(C)o1	x	2.2	n	n	n	n
O=C1CCCc2nc3nc4ccccc4n3cc21	n	n	n	n	n	n
CC(C)Cn1nc(NC(=O)C2CCCO2)c2cc3ccccc3nc21 (stereo unspecified)	n	2.15	n	n	n	n
CCn1c(COc2ccccc2OC)nnc1SCC#N	n	n	n	n	n	n
Clc1ccccc1-c1nnc2sc(-c3ccc4c(c3)OCO4)nn12	n	2.59	n	n	n	n
Cc1cccn2c(=O)c3cc(C(=O)N4CCc5ccccc54)n(C)c3nc12	n	2.51	n	n	n	n
CCNC(=O)c1sc(-c2ccccc2)nc1C	n	n	n	n	n	n
N#Cc1nc(-c2ccccc2F)oc1NCCN1CCOCC1	x	2.1	n	n	n	n
COc1cc2c(N3CCOCC3)cc(O)c(CC(=O)Nc3ccccc3)c2cc1OC	x	3.1	n	n	n	n
CCOc1cc(N2CCOCC2)c(OCC)cc1NC(=O)CN1CCc2ccccc2C1	n	n	n	n	n	73
O=C(c1cc(-c2ccco2)on1)N1CCCc2ccccc21	n	n	31	n	n	50
O=C(c1coc(=O)c(Br)c1)N1CCOCC1	n	n	n	n	n	n
CCOC(=O)c1cc2c(=O)n3cccc(C)c3nc2n(Cc2ccccc2Cl)c1=N	n	n	n	n	n	n
Brc1ccc(-c2cn3cccnc3n2)cc1	x	3.4	n	n	n	n
COc1cc2cc3c(N)c(C(=O)NCc4ccco4)sc3nc2cc1OC	n	n	n	n	n	n
Cc1ccc2cc3c(NC(=O)CC(C)C)nn(C)c3nc2c1	n	n	n	n	n	n
Nc1c(S(=O)(=O)c2cccs2)c2nc3ccccc3nc2n1Cc1ccc2c(c1)OCO2	+	2.7	n	n	n	n
CC(C)Cn1nc(NS(=O)(=O)c2ccccc2)c2cc3ccccc3nc21	n	n	n	n	n	n
Cn1c(-c2ccccc2)c(CCO)c2ccccc21	n	n	n	n	n	n
NC(=O)c1oc2ccccc2c1NC(=O)c1ccco1	n	n	n	n	n	n
COc1cc(-c2nnc(SCC#CCO)o2)cc(OC)c1OC	n	n	n	n	n	n
SMILES	Spn DPM-DC inh	Autofluor 339	Spn PMK inh	NADH enzymes	Abs 340nm	Spn MK inh
Cc1cccc(CN2CCN(c3ccccn3)CC2)c1	n	n	n	n	n	48.0
CCOC(=O)c1ccccc1NC(=O)CN(c1cccc(OC)c1)S(C)(=O)=O	n	n	n	n	n	n
Cc1ccsc1C1NC(=O)c2ccccc2N1 (stereo unspecified)	x	n	n	n	n	n
CCOC(=O)N1CCC(NC(=O)c2cccn3c(=O)c4cc(Br)ccc4nc23)CC1	n	2.24	n	n	n	n
CC1CCN(S(=O)(=O)c2ccc3ncn(CC(=O)N(C)Cc4ccccc4)c(=O)c3c2)CC1	n	n	n	n	n	n
Cc1nc2cc(F)ccc2n1C1CCN(S(=O)(=O)c2ccccc2)CC1	n	n	n	n	n	n
Cc1cccc(-c2c3c(=O)n(C)c(=O)n(C)c3cn2-c2ccccc2O)c1	n	2.58	n	n	n	n
CCCc1c(CC)c(=N)c2ccccc2n1C	x	3.45	n	n	n	n
c1cncc(C2Nc3ccccc3-c3nc4ccccc4n32)c1 (stereo unspecified)	n	n	n	n	n	n
Cc1ccc(NCc2nnc(SCC(=O)OC3CCCCC3)o2)c(C)c1	n	n	n	n	n	n
Cc1ccc(C2NC(=O)c3c(sc4c3CCN(C)C4)N2)o1 (stereo unspecified)	n	n	n	n	n	n
